Measurements taken from PubChem BioAssay (NCI).
Where “and” joins values, the source holds several entries; their conditions need not be identical. Identical values can stand only once. The panel holds about 79,000 compounds, 15% with a hit somewhere; the sample as a whole holds those more often. Cut-off read from the data, not from the text of the source: active = growth inhibition above about 70%; inactive = the rest.

What was measured:
[1] = NCI Yeast Anticancer Drug Screen. Data for the rad50 strain (AID 155);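 note: 0% = growth of vehicle-only cultures of the same strain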; settings: S. cerevisiae rad50 strain growth inhibition, active compounds read high; at 50.0 µM unless noted
How it was run: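 Compounds were tested on a yeast strain with an engineered DNA damage repair alteration; the reported value is growth inhibition normalised to vehicle treatment.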

[2] = NCI Yeast Anticancer Drug Screen. Data for the mec2-1 strain (AID 157); settings: S. cerevisiae mec2-1 strain, active compounds read high; at 50.0 µM unless noted
How it was run: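 Compounds were applied to mec2-1 yeast cells. Their growth was then compared with that of vehicle-treated cultures to give growth inhibition.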

[3] = NCI Yeast Anticancer Drug Screen. Data for the sgs1 mgt1 strain (AID 161);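 note: 0% = growth of cultures given vehicle only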; settings: S. cerevisiae sgs1 mgt1 strain, active compounds read high; at 50.0 µM unless noted
How it was run: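 Compounds are added to genetically altered yeast, and growth is compared with cultures given vehicle alone to give percent inhibition.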

[4] = NCI Yeast Anticancer Drug Screen. Data for the cln2 rad14 strain (AID 165);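 note: 0% = growth equal to vehicle treated cultures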; settings: S. cerevisiae cln2 rad14 strain, active compounds read high; at 50.0 µM unless noted
How it was run: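 Strain: cln2 rad14 yeast, altered in cell cycle control and DNA damage repair. Read-out: growth inhibition vs vehicle.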

[5] = NCI Yeast Anticancer Drug Screen. Data for the bub3 strain (AID 167); settings: S. cerevisiae bub3 mutant strain, active compounds read high; at 50.0 µM unless noted
How it was run: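 Growth of a checkpoint-deficient yeast mutant is measured after compound exposure. Values represent inhibition relative to vehicle.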

[6] = NCI Yeast Anticancer Drug Screen. Data for the mlh1 rad18 strain (AID 175); settings: S. cerevisiae mlh1 rad18 strain growth inhibition, active compounds read high; at 50.0 µM unless noted
How it was run: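 A repair-deficient yeast strain is exposed to test compound, and growth is scored relative to vehicle-treated controls.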

Measured: growth inhibition

Cc1ccc(S(=O)(=O)OC2CSS(=O)CC2OS(=O)(=O)c2ccc(C)cc2)cc1 (stereo unspecified)
inactive: [1] 12.8% | [2] -3.15% | [3] 4.45% | [4] 19.1% | [5] -1.4% | [6] 21.1%

CC1=C(C(=O)Nc2cc(=O)n(C)c(=O)n2C)C(c2cccc([N+](=O)[O-])c2)C(C(=O)Nc2cc(=O)n(C)c(=O)n2C)=C(C)N1
inactive: [1] 8.7% | [2] 32.1% | [3] 24.9% | [4] 21.9% | [5] 24.4% | [6] 41.8%

CC(=O)C1=CC2(OC3CCC(O)(C(=O)CO)C(C)O3)C(=O)c3c(cc4cccc(O)c4c3O)CC2C(O)C1O (stereo unspecified)
inactive: [1] -6.2% | [2] -1.05% | [3] 2.9% | [4] -21.2% | [5] 20.8% | [6] 9.65%

CC(C)C(=O)NS(=O)(=O)c1ccccc1
inactive: [1] -14.6% | [2] -3.8% | [3] 0.5% | [4] -7.55% | [5] -14.4% | [6] -27.9%

CCOc1ccccc1NC(=O)C(=O)C(C(=O)c1ccc2ccccc2c1)C1OC(=O)c2ccccc21 (stereo unspecified)
inactive: [1] -4% | [2] 4.35% | [3] 13.6% | [4] -50% | [5] 12.5% | [6] 0.45%

C1COC2(OC1)OCCCO2
inactive: [1] -14.8% | [2] 1.35% | [3] -7.85% | [4] -71.5% | [5] 8.75% | [6] 3.05%

Cc1c(SC(Cl)(Cl)Cl)cc([N+](=O)[O-])c(N(C)C)c1[N+](=O)[O-]
inactive: [1] 13.5% | [2] 24.9% | [3] 34.6% | [4] -43.9% | [5] 6.45% | [6] 10%

CNC(=O)N(CCCC(NC(C)=O)C(=O)NCc1ccccc1)Cc1ccccc1 (stereo unspecified)
inactive: [1] 16.1% | [2] 3.4% | [3] -7.95% | [4] 17.6% | [5] 8.5% | [6] 18.9%

CCOC(=O)Cn1c(=O)[nH]c(=O)c2c1ncn2Cc1ccccc1
inactive: [1] 32.9% | [2] -2.35% | [3] -3.1% | [4] 13.2% | [5] 30.2% | [6] 25.7%

Cc1ccc(C2=Nc3ccccc3NC(=O)C2)cc1
inactive: [1] -2.6% | [2] -20.1% | [3] -12.6% | [4] 22.2% | [5] -7.35% | [6] -17.9%

CCCCCC1CC(=O)NC1C(=O)O (stereo unspecified)
inactive: [1] -2.75% | [2] 1.25% | [3] -10.8% | [4] -8.8% | [5] -1.15% | [6] -8.95%

CC(C)CC(Br)C(=O)NCC(=O)O (stereo unspecified)
inactive: [1] -25.1% and 5.2% | [2] -55.1% and -6.55% | [3] -27.9% | [4] 8.5% | [5] -24.1% | [6] -11% and -4.8%

CCOC(=O)CN(c1c(C)cc([N+](=O)[O-])c2ccccc12)S(=O)(=O)c1ccccc1
inactive: [1] 50.1% | [2] 13.8% | [3] 33.8% | [4] 6.65% | [5] 16.9% | [6] 12.2%

O=C(NC(NC(=O)c1ccccc1)c1ccccc1)c1ccccc1
inactive: [1] 2.1% | [2] -9.2% | [3] 1.25% | [4] -55.2% | [5] 8.55% | [6] -0.9%

CC(=O)Nc1ccc(C2NCc3cnc(C)nc3N2)cc1 (stereo unspecified)
inactive: [1] 0.35% | [2] -0.75% | [3] 0.15% | [4] -6.95% | [5] 10.2% | [6] 0.95%

O=C(Nc1ccccc1)c1cc(S(=O)(=O)Nc2n[nH]c(=O)[nH]2)c(SSc2cc(Cl)c(C(=O)Nc3ccccc3)cc2S(=O)(=O)Nc2n[nH]c(=O)[nH]2)cc1Cl
inactive: [1] 18.8% | [2] 22.7% | [3] -8.5% | [4] -6.35% | [5] -2.25% | [6] 25.4%

CC(C)(C)c1cc(-n2nc3ccccc3[n+]2[O-])c(O)c(C(C)(C)C)c1
inactive: [1] 4.35% | [2] 12.8% | [3] 20.1% | [4] 18.6% | [5] -0.6% | [6] 33.6%

CSc1ccc2c(c1)N(CCCN(C)C)c1ccccc1S2
inactive: [1] -15% | [2] -4.15% | [3] -1.05% | [4] -13.8% | [5] 44.5% | [6] 33.5%

CC(=O)[CH-]C(=O)c1ccccc1.CC(=O)[CH-]C(=O)c1ccccc1.CC(C)CCCC(C)[C@H]1CCC2[C@@H]3CCC4C[C@@H]([O-])CC[C@]4(C)C3CC[C@@]21C.CC(C)CCCC(C)[C@H]1CCC2[C@@H]3CCC4C[C@@H]([O-])CC[C@]4(C)C3CC[C@@]21C.Cl.[Ti+4] (stereo partly specified)
inactive: [1] 14.4% | [2] 1.25% | [3] 21.4% | [4] -12.1% | [5] 25.6% | [6] -0.95%

COC1CCC2C3CCC(C3)C12 (stereo unspecified)
inactive: [1] 26.9% | [2] -2% | [3] 6.4% | [4] 5.05% | [5] -12.9% | [6] -10.2%

CN(C)CC(C(=O)/C=C/c1ccccc1)C(C)(C)C (stereo unspecified)
inactive: [1] -10.4% | [2] -21.9% | [3] -16.2% | [4] 11.6% | [5] -11% | [6] -38.3%

O=C(Cc1ccc([N+](=O)[O-])cc1)Nc1cccc(O)c1
inactive: [1] -4.85% | [2] 29.2% | [3] -4.9% | [4] -13.5% | [5] 47.4% | [6] 14.8%

CN(C)C(=S)/N=c1\ssc(=S)n1Cc1ccccn1
inactive: [1] 3.05% | [2] -11.9% | [3] 1.8% | [4] 22.1% | [5] -9.55% | [6] -10.9%

Cc1cc(C)nc(NS(=O)(=O)c2ccc(NC(=O)NC(F)(F)F)cc2)n1
inactive: [1] -41% | [2] -30.2% | [3] -63% | [4] 15.8% | [5] 26.9% | [6] -23.9%

O=C(O)c1ccccc1Br
inactive: [1] 1.1% | [2] 5.4% | [3] -13.6% | [4] -6.95% | [5] -17.4% | [6] -3.35%

COc1ccc(C2c3c(ccc4ccccc34)Oc3ccc4ccccc4c32)cc1
inactive: [1] -8.05% | [2] -23.6% | [3] 7.5% | [4] 6.85% | [5] 2.85% | [6] -8.45%

CC12OC3(C)C4CC1C1(C)OC4(C)C3C(O)C21 (stereo unspecified)
inactive: [1] -0.8% | [2] 4.8% | [3] -3.7% | [4] -16.6% | [5] -6.5% | [6] 10.3%

CC1OC(O[C@H]2CC[C@]3(C)[C@H]4CC=C5[C@@H]6[C@@H](C)[C@H](C)CC[C@]6(C(=O)OC6OC(CO)C(O)C(O)C6O)CC[C@@]5(C(=O)O)[C@]4(C)CC[C@H]3C2(C)C)C(O)C(O)C1O (stereo partly specified)
inactive: [1] -11.8% | [2] -1.8% | [3] -31.6% | [4] -29.5% | [5] -23.2% | [6] -40.5%

CC1(C)OC2C(/C=C\C(=O)c3ccccc3)OC(n3ccc(=O)[nH]c3=O)C2O1 (stereo unspecified)
inactive: [1] -36.6% | [2] 10.3% | [3] 5.6% | [4] 13.4% | [5] -1.55% | [6] -1.5%

CC1CCCCN1C(=O)Nc1ccc(Cl)cc1[N+](=O)[O-] (stereo unspecified)
inactive: [1] 9.3% | [2] 44.2% | [3] 29.6% | [4] -15.6% | [5] 64.3% | [6] 42.4%

O=C1CN(c2ccccc2)C(=O)CN1NCNN1CC(=O)N(c2ccccc2)CC1=O
inactive: [1] -27.4% | [2] 2.1% | [3] -1.5% | [4] 4.35% | [5] -10% | [6] -5%

O=C(O)c1ccc([N+](=O)[O-])cc1Br
inactive: [1] 3.5% | [2] -2.85% | [3] -4.65% | [4] -45% | [5] -23.6% | [6] 6.2%

COc1cccc(C)c1O
inactive: [1] 9.8% | [2] -7.35% | [3] -7.8% | [4] 6.55% | [5] 20.6% | [6] 3.3%

Nc1ccc2c(O)cc(S(=O)(=O)O)cc2c1
inactive: [1] 39% and 26.9% | [2] 5.1% and 0.25% | [3] 4.5% and -20.9% | [4] -29.1% and -73% | [5] 19.6% and 4.85% | [6] 3.7% and 10.4%

CC(C)CCOC(=O)C(O)c1ccccc1 (stereo unspecified)
inactive: [1] 15.6% | [2] 2.8% | [3] 0.4% | [4] -22.2% | [5] -25.7% | [6] 8.45%

Cc1cc[n+]2cc(-c3ccc(/C=N/N=C(N)N)cc3)n(C)c2c1
inactive: [1] 22.9% | [2] 33.9% | [3] 18.7% | [4] 28.9% | [5] -8.75% | [6] 29.9%

COCC(C)OC(=O)COc1ccccc1 (stereo unspecified)
inactive: [1] 1.05% | [2] -21.6% | [3] -10.4% | [4] -46.5% | [5] -4.35% | [6] -6.65%

CC1(c2ccccc2)CC/C(=C/c2ccccc2)C1=O (stereo unspecified)
inactive: [1] -5.4% | [2] 10.1% | [3] 25.9% | [4] -43.5% | [5] 33.3% | [6] 18.3%

CS(=O)(=O)OCCN(CCOS(C)(=O)=O)c1cc(C(N)=O)c([N+](=O)[O-])cc1[N+](=O)[O-]
inactive: [1] -5.05% | [2] 9.55% | [3] -11.7% | [4] -12.9% | [5] -0.35% | [6] 16.9%

CCCCCCCCCCCCCCCCCCOC(=O)CC(C)=O
inactive: [1] -2.75% | [2] -4.55% | [3] -12.2% | [4] -5% | [5] -9.2% | [6] 3.95%

Cc1cnc2ccccc2c1/C=C/c1ccc(N(C)C)cc1
inactive: [1] -6.15% | [2] -0.1% | [3] 1.55% | [4] -121% | [5] 14.1% | [6] 14.1%
